G9a block: inhibitors of human histone lysine methyltransferase G9a. Q96KQ7. G9a H3K9 monomethylation, AlphaScreen, 2 h. Potency, µM (titrated, usually from 102 µM), inactives show top-dose activity, negative = inhibition, usual class: inhibitors. 350,000 compounds, 8.8% hits; further: potency means the concentration at half of the fitted maximal effect; on the % scale 0 is the no-effect control and ±100 the full control effect; nearly all actives have a fitted effect of over 75% in size
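G9a (20 nM) was preincubated 15 min with compound, then reacted 2 h at room temperature with 500 nM biotin-H3K9 peptide and 20 µM SAM. Monomethyl-H3K9 detected by AlphaScreen using anti-H3K9me1 antibody.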
PLK1 PBD block: inhibitors of human PLK1 polo-box domain binding. 360,000 compounds, 2.8% hits. Potency, µM, without a hit: max response, negative = inhibition, hits mostly inhibitors. Plk1 PBD binding of FITC phosphopeptide, fluorescence polarization. AID 720504; further: potency means the concentration at half of the fitted maximal effect; series mostly up to about 57 µM; on the % scale 0 is the no-effect control and ±100 the full control effect; nearly all actives have a fitted effect of over 65% in size
Target sequence (P53350 whole entry, looked up, the tested form may be a part): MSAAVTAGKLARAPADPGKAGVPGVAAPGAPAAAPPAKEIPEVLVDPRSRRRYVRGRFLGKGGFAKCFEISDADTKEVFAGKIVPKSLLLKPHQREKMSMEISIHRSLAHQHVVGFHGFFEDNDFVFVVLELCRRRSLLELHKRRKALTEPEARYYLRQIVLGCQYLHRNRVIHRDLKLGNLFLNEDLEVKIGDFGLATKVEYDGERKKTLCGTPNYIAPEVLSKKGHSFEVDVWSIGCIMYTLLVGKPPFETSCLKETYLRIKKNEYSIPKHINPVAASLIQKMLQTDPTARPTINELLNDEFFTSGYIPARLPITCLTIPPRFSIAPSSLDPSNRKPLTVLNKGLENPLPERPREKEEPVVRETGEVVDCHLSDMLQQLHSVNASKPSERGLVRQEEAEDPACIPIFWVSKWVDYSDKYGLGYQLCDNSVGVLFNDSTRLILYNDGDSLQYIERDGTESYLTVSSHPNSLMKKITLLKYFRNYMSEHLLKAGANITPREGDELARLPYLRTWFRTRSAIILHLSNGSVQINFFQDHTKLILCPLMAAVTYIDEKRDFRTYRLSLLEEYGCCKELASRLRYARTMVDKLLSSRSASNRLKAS
PI5P4K alpha inh: PI5P4K alpha (human) kinase inhibition; max response, %; AID 652105; P48426; PI5P4Kalpha enzyme, ADP-Glo luminescence, 60 min; hits give low values; 330,000 compounds, 1.2% hits; active means max response of -50% or lower; inconclusive means between -30% and -50%; inactive means -30% or higher; further: value at the top dose of about 77 µM; on the % scale 0 is the no-effect control and ±100 the full control effect
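ADP-Glo luminescence end-point read after a 60 min room-temperature kinase reaction of PI5P4Kalpha plus substrate, initiated with ATP at 5 microM final. Buffer: 0.038 M HEPES pH 7.4, EGTA, 0.1% CHAPS, 5% DMSO.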
HP1b binding inh: inhibitors of HP1-beta chromodomain binding to methylated histone tails. P83916. AlphaScreen HP1-beta / biotin-H3K9me3 peptide binding. Potency, µM (highest dose often 114 µM), for inactives: at the top dose activity change, negative = inhibition, usual class: inhibitors. 390,000 compounds, 0.56% hits. AID 540317; further: potency means the concentration at half of the fitted maximal effect; nearly all actives have a fitted effect of over 70% in size
Target sequence (P83916 whole entry, looked up): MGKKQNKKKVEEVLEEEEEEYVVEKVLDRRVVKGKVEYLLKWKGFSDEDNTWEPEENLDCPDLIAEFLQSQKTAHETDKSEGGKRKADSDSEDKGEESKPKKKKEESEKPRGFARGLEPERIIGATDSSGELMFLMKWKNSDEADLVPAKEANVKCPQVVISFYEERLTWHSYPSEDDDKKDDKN
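HP1-beta protein (50 nM final) preincubated 30 min at room temperature with biotinylated H3(1-18)K9me3 peptide (50 nM) in PBS pH 7.4, 0.01% Tween-20, then compound added for 30 min. AlphaScreen streptavidin donor/nickel chelate acceptor beads (10 ug/mL final), 30 min dark, luminescence read.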
BAZ2B inh: inhibitors of human BAZ2B bromodomain; AlphaScreen BAZ2B-H3K14Ac peptide displacement; Potency, µM (top dose mostly 114 µM), without a hit: at the highest dose activity change, negative = inhibition, usual class: inhibitors; 360,000 compounds, 4.4% hits; AID 504333; further: potency means the concentration at half of the fitted maximal effect; on the % scale 0 is the no-effect control and ±100 the full control effect; nearly all actives have a fitted effect of over 60% in size
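Complex of BAZ2B and biotin-H3K14Ac (50 nM apiece) forms over 30 min at RT, then faces library compounds up to 110 uM for another 30 min; AlphaScreen beads added, 20 min dark incubation, luminescence read.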
JMJD2A Tudor inh: inhibitors of human JMJD2A Tudor domain. Potency, µM (titrated, usually from 114 µM), for inactives: top-dose activity change, negative = inhibition, usual class: inhibitors. AlphaScreen JMJD2A-Tudor / H3K4me3 peptide binding. O75164. 390,000 compounds, 4.4% hits. AID 504339; further: potency means the concentration at half of the fitted maximal effect; on the % scale 0 is the no-effect control and ±100 the full control effect; nearly all actives have a fitted effect of over 50% in size
An asterisk follows results filed as active; ? = inconclusive; . = not tested or not shown; [ ] = another dose, or the depositor's remark. Most compounds without a hit are left out; they make up all but 12% or so of the library. Unless noted, the call rests on the fitted dose curve; in most records, active means well fitted curve in the direction sought with a large enough effect; inconclusive means small, poorly fitted or top-dose-only effect, or another doubt; inactive means no such curve, though single readings can be large; an effect the other way counts as inactive or inconclusive.

SMILES | G9a block | PLK1 PBD block | PI5P4K alpha inh | HP1b binding inh | BAZ2B inh | JMJD2A Tudor inh
COc1ccc(-c2nc(CN3C(=O)CN=C(c4ccccc4Cl)c4cc(Cl)ccc43)c(C)o2)cc1OC | -34%[59 µM] | . | . | 1% | -10% | -27%
CCN(CCCNS(=O)(=O)c1ccc2c(c1)oc(=O)n2C)c1cccc(C)c1 | 14µM* | 24µM* | -18 | ? | -32% | 16µM*
O=C(NC(Cc1cnc[nH]1)C(=O)O)c1ccccc1 (centres undefined) | ? | -15% | -10 | 14% | -12% | -16%
NC1=NC(=O)C(c2ccccc2)O1 (centres undefined) | 15%[59 µM] | . | . | . | -11% | .
Cc1cccc(-n2nc(C)c(C(=O)N3CCN(c4ccccc4)CC3)c2-n2cccc2)c1 | -35%[59 µM] | . | . | -5% | ? | ?
CCn1cc(C=C2C(=O)NC(=O)NC2=O)c2ccccc21 | -7% | 7% | -25 | 16%[57 µM] | 1% | -22%
Cc1ccc(N)cc1C | . | -1% | 3 | 19% | . | -12%
CN(C)c1ccc(/C=C2/C(=O)NC(=O)N(Cc3ccco3)C2=O)cc1 | ? | 1.9µM* | -58* | -7% | -31% | -35%
O=c1[nH]c(=S)n(-c2cccc(Cl)c2)c(O)c1/C=N/N1CCOCC1 | ? | -8% | -25 | 46% | -24% | -20%
COc1ccc(N2C(=O)NC(=O)/C(=C\c3cn(CC(=O)N4CCOCC4)c4ccccc34)C2=O)c(OC)c1 | ? | 11µM* | 1 | 44% | -24% | -20%
CCOC(=O)c1c(NC(NC(=O)CF)C(Cl)(Cl)Cl)sc2c1CCCC2 (centres undefined) | 45µM* | 12µM* | -18 | -6% | -36% | 40µM*
COc1ccc(C(=O)NC(=S)NNC(=O)c2cccnc2)cc1 | ? | -7% | -24 | 18% | 13% | -9%
O[C@@H]1CCCC[C@@H]1N1CCC(c2ccccc2)CC1 | 22%[59 µM] | . | . | . | . | .
C[C@H]1CC[C@@]2(C)[C@@H](CC[C@@H]3[C@@H]2CC[C@]2(C)[C@@H](O)CC[C@@H]32)C1 | 11%[59 µM] | 27µM* | 39 | 2% | -22% | -17%[11.4 µM]
Cc1ccc(S(=O)(=O)N[C@@H](CCCCN)C(=O)CCl)cc1 | 28µM* | ? | -2 | 59% | . | ?
COC(=O)C1=C(c2ccccc2OCc2ccccc2)C[C@@H]2CC[C@H]1N2C(=O)NCc1ccc(Cl)cc1 | -6%[0.501 µM] | 0% | 20 | 29% | -5% | -15%
C=CCOc1ccc(CC2C(=O)N(C)C(=O)N(C)C2=O)cc1 | -47%[12.7 µM] | ? | ? | -7% | 12% | -13%[57.1 µM]
N#CC(C#N)=Cc1cc(O)c(O)c(O)c1 | 8.9µM* | . | . | . | . | .
Cc1cc(Cc2c(O)[nH]c(=S)[nH]c2=O)ccc1OC(C)C | 8.9µM* | 27µM* | ? | ? | -21% | 89µM*
COc1ccc(NC(=O)CCn2cc(C)c3ccccc32)cc1 | ? | 2% | -1 | -1% | ? | ?
COc1ccc(/C=C2/C(=O)N(Cc3ccco3)C(=O)N(C(C)C)C2=O)cc1 | ? | 3.4µM* | ? | -2% | -35% | -31%
O=C(Cc1c(Cl)cccc1Cl)N1CCN(Cc2ccccc2)CC1 | 5% | -14% | 4 | 32% | -7% | -2%
COc1ccc(CC2C(=O)N(C)C(=O)N(C)C2=O)c(OC)c1 | ? | ? | 4 | 51% | 5% | -12%
Cn1c(O)c(C(c2ccncc2)c2c(O)n(C)c(=S)n(C)c2=O)c(=O)n(C)c1=S | ? | -27% | 3 | 26% | -3% | -36%
c1ccc(NC2=Nc3ccccc3CC2)cc1 | 7% | 1% | -2 | 21% | ? | 4%
SMILES | G9a block | PLK1 PBD block | PI5P4K alpha inh | HP1b binding inh | BAZ2B inh | JMJD2A Tudor inh
O=C(Oc1ccccc1)N1CCC2(CCCN(Cc3ccccc3)C2)CC1 | -8%[12.7 µM] | . | . | . | . | .
Oc1ccccc1O | 1.8µM* | -15% | -4 | ? | 6% | 40µM*
COc1ccc(C2NCc3ccccc3-n3cccc32)cc1 (centres undefined) | 71µM* | 2% | -3 | -15% | ? | ?
COc1ccccc1N1CCN(Cc2ccccc2Cl)CC1 | 14µM* | 0% | . | -45% | 35µM* | 3.2µM*
CCC(C)(S(=O)(=O)CC)S(=O)(=O)CC | -25%[12.7 µM] | . | . | . | . | .
O=C1NC(=O)N(Cc2ccccc2)C(=O)C1Cc1ccccc1 (centres undefined) | . | -9% | 0 | 33% | . | -16%
CCC1(C)CC(C(N)=S)CCO1 (centres undefined) | -138%[12.7 µM] | 2.1µM* | -8 | ? | ? | 56µM*
CC(C)(C)C(=O)OC1=CN(Cc2ccccc2)S(=O)(=O)c2ccccc21 | 23%[59 µM] | . | . | 71% | 5% | 14%
O=C(Nc1ccccc1)N1CC[C@@]2(CCCNC2)C1 | -2%[12.7 µM] | . | . | . | . | .
COc1cc(/C=C/c2nc3ccccc3c(=O)n2-c2ccc(Br)c(C)c2)ccc1O | 9%[59 µM] | . | . | 1% | 9% | -3%
CN1C(=O)/C(=C/c2cccn2-c2ccc3ccccc3c2)C(=O)NC1=S | ? | 0.53µM* | -78* | -27% | 45µM* | ?
COc1ccc(Cn2c(O)c(/C=N/NC(=O)c3ccccc3O)c(=O)[nH]c2=O)cc1 | -2%[59 µM] | -7% | -11 | 27% | 50µM* | 71µM*
CN(C)c1ccc(C(O)P(=O)(OCc2ccccc2)c2ccc(N(C)C)cc2)cc1 (centres undefined) | 15%[12.7 µM] | -17% | -4 | ? | 40µM* | 89µM*
Cc1nn(C)c(C)c1P(=S)(c1c(C)nn(C)c1C)N(C)C | 14µM* | ? | . | -4% | -30% | -11%
O=c1[nH]c(=S)[nH]c(O)c1N=Nc1ccc(SC(F)F)cc1 | 45µM* | 11µM* | -57* | -23% | -31% | -25%
CCCc1cc(N2CCN(c3ccc(OC)cc3)CC2)n2cnnc2n1 | ? | . | . | 15% | ? | -25%
CC(C)N1C(=O)/C(=C/C=C/c2ccco2)C(=O)N(Cc2ccco2)C1=O | . | 4.7µM* | -69* | 28µM* | 35µM* | 14µM*
CCNC(=O)O/N=C(\C)c1sc(-c2ccc(Cl)cc2)nc1C | 14% | ? | -5 | 8% | -27% | -5%[11.4 µM]
Cc1cccc(-n2c(-c3cccs3)nc3ccccc3c2=O)c1 | 0%[59 µM] | 7% | -2 | 13% | 79µM* | ?
O=C1Nc2ccc(Cl)cc2C(c2ccccc2Cl)=NC1O (centres undefined) | 19%[59 µM] | . | . | . | . | .
Cc1c(C(=O)NCCC2=CCCCC2)oc2ccc(S(=O)(=O)N3CCC4(CC3)OCCO4)cc12 | 50µM* | -4% | 8 | 22% | 3% | -20%

From PubChem BioAssay
